# From PubChem BioAssay (NCATS)
# Inconclusive results are not listed. Calls of active or inactive are those of the source. Unless noted, calls come from the whole dose curve; as a rule, active = well fitted curve in the direction sought with a large enough effect; inconclusive = small, poorly fitted or top-dose-only effect, or another doubt; inactive = no such curve, though single readings can be large; an effect the other way counts as inactive or inconclusive.
# What was measured:
# [1] = qHTS for differential inhibitors of proliferation of Plasmodium falciparum line Dd2 (AID 1882); settings: Potency: Plasmodium falciparum Dd2 proliferation inhibition; note: potency is the fitted concentration of half-maximal effect; nearly all actives have a fitted effect of over 65% in size
# Outline: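 Dd2-infected erythrocytes (0.3% parasitemia, 2.5% hematocrit final) incubated with compound 72 h at 37 C, 5% CO2; lysed with saponin/Triton buffer containing SYBR Green I, incubated overnight in the dark, then read by fluorescence (485/535 nm). Normalized to 0.29 uM artemisinin and DMSO.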
# [2] = qHTS for differential inhibitors of proliferation of Plasmodium falciparum line W2 (AID 1883); settings: Potency: Plasmodium falciparum W2 proliferation inhibition;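 note: potency is the fitted concentration of half-maximal effect; parasites grown with compound for 72 h before lysis and staining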
# [3] = qHTS for differential inhibitors of proliferation of Plasmodium falciparum line HB3 (AID 1886); settings: Potency: Plasmodium falciparum HB3 proliferation inhibition;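 note: potency is the fitted concentration of half-maximal effect; parasites grown with compound for 72 h before SYBR Green readout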
# [4] = molecular target: Ferritin light chain (Equus caballus) (UniProt P02791); experiment: qHTS Validation Assay for Identification of Novel General Anesthetics (AID 2323); note: % is set by controls: 0 for no effect and ±100 for the full control effect
# Outline: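 Horse-spleen apoferritin (10 uM) in PBS with 50% saturated 1-aminoanthracene; compounds pin-transferred, 10 min at room temperature. Fluorescence read at 380/535 nm, normalized to free 1-AMA and 1-AMA/apoferritin values; four-parameter Hill fit.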
# [5] = molecular target: ATP-dependent DNA helicase Q1 (Homo sapiens) (UniProt P46063); experiment: qHTS Validation Assay for Inhibitors of RecQ-Like Dna Helicase 1 (RECQ1) (AID 2353);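 note: plate controls were DMSO vehicle for no effect and enzyme-free control for full effect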
# Outline: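 50 nM RECQ1T1 preincubated 15 min with compound in Tris pH 8.0 buffer with MgCl2, DTT, Tween-20 and 2.5 ug/ml poly(dI-dC); started with 200 nM TAMRA/BHQ-2 forked duplex and 2 mM ATP. Unwinding read as fluorescence (525/598 nm), two reads 2 h apart.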
# [6] = Quantitative high throughput screen for delayed death inhibitors of the malarial parasite plastid, 96 hour incubation (AID 488745); note: potency is the fitted concentration of half-maximal effect; nearly all actives have a fitted effect of over 70% in size
# Outline: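 Luciferase-expressing P. falciparum in erythrocytes (2% hematocrit, 0.1% parasitemia) incubated with compound for 96 h at 37 C, 5% CO2, in RPMI 1640 with 0.5% Albumax. Growth inhibition read as decreased luminescence.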
# [7] = Quantitative high throughput screen for delayed death inhibitors of the malarial parasite plastid, 48 hour incubation (AID 488752); note: potency is the fitted concentration of half-maximal effect; nearly all actives have a fitted effect of over 65% in size
# Outline: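 Erythrocytes infected with firefly luciferase-expressing P. falciparum (2% hematocrit, 0.1% parasitemia) cultured with compound for 48 h at 37 C, 5% CO2, in RPMI 1640/0.5% Albumax. Growth inhibition read as loss of luminescence.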
# [8] = molecular target: M-phase phosphoprotein 8 (Homo sapiens) (UniProt Q99549); experiment: qHTS Validation Assay for Inhibitors for MPP8 Chromodomain Interactions with Methylated Histone Tails (AID 488949); note: top concentration of the series differs between compounds; % is set by controls: 0 for no effect and ±100 for the full control effect; nearly all actives have a fitted effect of over 55% in size
# Outline: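 MPP8 (50 nM) was pre-bound to 50 nM biotinylated H3(1-18)K9me3 peptide in PBS pH 7.4 with 0.01% Tween-20. Compounds were then added for 30 min at room temperature, and complex disruption was read by AlphaScreen with streptavidin donor and nickel-chelate acceptor beads.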
# [9] = molecular target: Transient receptor potential cation channel subfamily V member 1 (Homo sapiens) (UniProt Q8NER1); experiment: HTS Assay for Compounds that Act as Enhancers of the Vanilloid Receptor 1 (AID 488979); note: 0% is about no effect
# Outline: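 TRPV1 cells loaded with Fluo-8 calcium dye; compound added and Ca2+ signal (ex 480/em 520 nm) followed 3 min, then capsaicin at EC20 added and read 2 more min to detect enhancement.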
# [10] = molecular target: Thyrotropin receptor (Homo sapiens) (UniProt P16473); experiment: qHTS Assay for Antagonists of the Thyroid Stimulating Hormone Receptor (AID 488980); note: 0% is about no effect
# Outline: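 TSHR-transfected HEK293 cells (2000/well) in HEPES-buffered HBSS with 70 uM RO 20-1724 were stimulated with 4 nM TSH (EC80, final) in the presence of compound. cAMP was measured by HTRF competition after lysis and 30 min at RT.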
# [11] = molecular target: Thyrotropin-releasing hormone receptor (Homo sapiens) (UniProt P34981); experiment: qHTS for Small Molecule Agonists and Allosteric Enhancers of Human TRH Receptor: Validation Screen for Agonists (AID 493127;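 active = calcium activation more than 3 SD above the typical response in the agonist read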; note: 0% is about no effect); settings: TRH receptor agonist cell assay; at 2 µM; stronger effect = higher value
# Outline: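 TRHR cells loaded with fluo-8 calcium dye; FDSS kinetic fluorescence (Ex 480/Em 530) read at 1 s/cycle after 23 nL compound addition. Agonist-mode calcium response recorded before the 10 nM TRH (EC20) addition.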
# [12] = Validation screen for small molecules that induce DNA re-replication in SW480 colon adenocarcinoma cells (AID 504364); note: 0% is about no effect
# Outline: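 SW480 cells (250/well) exposed 48 h at 37 C, 5% CO2, then Hoechst-stained 40 min. Nuclear DNA content imaged by fluorescence scanning (405 nm excitation, 500-530 nm emission); re-replication scored as increased nuclei with elevated intensity.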
# [13] = molecular target: DNA dC->dU-editing enzyme APOBEC-3G (Homo sapiens) (UniProt Q9HC16); experiment: qHTS for inhibitors of Vif-A3G interactions: Validation (AID 588379); note: 0% is about no effect
# Outline: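 HeLa cells stably expressing Vif and A3G-eYFP, 700 cells/well, incubated overnight at 37 deg C, then exposed to compound overnight at 37 deg C. Inhibition of Vif-mediated degradation read as increased yellow fluorescence (Ex 488/Em 500-530) by laser-scanning cytometry.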
# [14] = molecular target: Voltage-gated inwardly rectifying potassium channel KCNH2 (Homo sapiens) (UniProt Q12809); experiment: qHTS Assay for Small Molecule Inhibitors of the Human hERG Channel Activity (AID 588834);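 note: top concentration of the series differs between compounds; % is set by controls: 0 for no effect and ±100 for the full control effect; lower thallium flux fluorescence means stronger hERG block; nearly all actives have a fitted effect of over 50% in size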
# Outline: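 U2OS cells BacMam-transduced with hERG, 2000 cells/well, compound ~10 min at 37 °C before stimulation buffer. FluxOR thallium flux fluorescence read kinetically on FDSS; decrease indicates block; AC50 from Hill fits.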
# [15] = qHTS profiling for inhibitors of Plasmodium falciparum (3D7) proliferation (AID 743322);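 note: infected erythrocytes exposed to compound for 72 h before lysis; 100% = DMSO vehicle wells and 0% = 0.29 µM artemisinin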; settings: P. falciparum 3D7 proliferation; at 28.7 µM (top of the series)
# Outline: (§1)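 Erythrocytes infected with P. falciparum (0.3% parasitemia, 2.5% hematocrit) incubated with compounds 72 h at 37 C, 5% CO2. Lysis with saponin/Triton buffer containing SYBR Green I, overnight at room temperature in the dark; DNA fluorescence (485/535 nm) normalised to 0.29 uM artemisinin and DMSO.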
# [16] = qHTS profiling for inhibitors of Plasmodium falciparum (DD2) proliferation (AID 743323; call rule not given here); settings: lower = more inhibition; at 28.7 µM (top of the series)
# Outline: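 SYBR Green fluorescence (ex 485, em 535 nm) of lysed cultures gives parasite DNA content; wells normalized to artemisinin (0.29 uM) and DMSO controls. Infected red cells: 0.3% parasitemia, 2.5% hematocrit, 72 h, 37 C.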
# [17] = qHTS profiling for inhibitors of Plasmodium falciparum (HB3) proliferation (AID 743324); settings: Plasmodium falciparum HB3 blood-stage proliferation; at 28.7 µM (top of the series);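 note: 100% = DMSO vehicle wells and 0% = artemisinin-treated control wells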
# Outline: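 P. falciparum HB3 grown in erythrocytes (0.3% parasitemia, 2.5% hematocrit final) with compound for 72 h at 37 C, 5% CO2. Parasite DNA detected by SYBR Green after saponin/triton lysis overnight; normalized to 0.29 uM artemisinin and DMSO.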
# [18] = qHTS profiling of the MIPE4 collection as inhibitors of Plasmodium falciparum (3D7) proliferation (AID 743344; call rule not given here;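 note: scaled between DMSO vehicle wells and 0.29 µM artemisinin as full inhibition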); settings: P. falciparum 3D7 in erythrocytes, SYBR Green DNA fluorescence, 72 h; at 28.5 µM (top of the series)
# Outline: as §1
# [19] = qHTS profiling of the MIPE4 collection as inhibitors of Plasmodium falciparum (DD2) proliferation (AID 743345; call rule not given here); settings: P. falciparum Dd2 in erythrocytes, SYBR Green DNA, 72 h; at 28.5 µM (top of the series)
# Outline: as §1
# [20] = qHTS profiling of the MIPE4 collection as inhibitors of Plasmodium falciparum (DD2) proliferation (Rep 2) (AID 743346; call rule not given here); settings: P. falciparum Dd2 in erythrocytes, SYBR Green DNA, 72 h; at 28.5 µM (top of the series)
# Outline: as §1
# [21] = qHTS profiling of the MIPE4 collection as inhibitors of Plasmodium falciparum (HB3) proliferation (AID 743347; call rule not given here;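 note: plate controls were DMSO vehicle wells for no effect and artemisinin wells for full effect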); settings: P. falciparum HB3 in erythrocytes, SYBR Green DNA, 72 h; at 28.5 µM (top of the series)
# Outline: as §1
# [22] = system: Zika virus NS2B-NS3 protease; experiment: Primary screen GU AMC qHTS for Zika virus inhibitors (AID 1347154);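 note: 0% = no-inhibitor control and -100% = no-enzyme control; nearly all actives have a fitted effect of over 70% in size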
# Outline: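 Unlinked Zika NS2B hydrophilic domain–NS3 protease complex at 25 nM in 10 mM Tris-HCl pH 8.0, 0.01% Tween 20, with an AMC peptide substrate. Fluorescence change (340/450 nm) over 15 min at room temperature, normalized to controls, fitted to 4-parameter Hill.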
# [23] = Primary qHTS for small molecule stabilizers of the endoplasmic reticulum resident proteome: Secreted ER Calcium Modulated Protein (SERCaMP) assay (AID 1508630); note: % is set by controls: 0 for no effect and ±100 for the full control effect
# Outline: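 GLuc-SERCaMP-expressing SH-SY5Y cells, pretreated 16 h with compound, are challenged with thapsigargin to empty ER calcium stores; after 4 h, coelenterazine is added directly to the medium and luminescence is imaged.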
# Sequence of Voltage-gated inwardly rectifying potassium channel KCNH2 (Homo sapiens) (Q12809 whole entry, looked up): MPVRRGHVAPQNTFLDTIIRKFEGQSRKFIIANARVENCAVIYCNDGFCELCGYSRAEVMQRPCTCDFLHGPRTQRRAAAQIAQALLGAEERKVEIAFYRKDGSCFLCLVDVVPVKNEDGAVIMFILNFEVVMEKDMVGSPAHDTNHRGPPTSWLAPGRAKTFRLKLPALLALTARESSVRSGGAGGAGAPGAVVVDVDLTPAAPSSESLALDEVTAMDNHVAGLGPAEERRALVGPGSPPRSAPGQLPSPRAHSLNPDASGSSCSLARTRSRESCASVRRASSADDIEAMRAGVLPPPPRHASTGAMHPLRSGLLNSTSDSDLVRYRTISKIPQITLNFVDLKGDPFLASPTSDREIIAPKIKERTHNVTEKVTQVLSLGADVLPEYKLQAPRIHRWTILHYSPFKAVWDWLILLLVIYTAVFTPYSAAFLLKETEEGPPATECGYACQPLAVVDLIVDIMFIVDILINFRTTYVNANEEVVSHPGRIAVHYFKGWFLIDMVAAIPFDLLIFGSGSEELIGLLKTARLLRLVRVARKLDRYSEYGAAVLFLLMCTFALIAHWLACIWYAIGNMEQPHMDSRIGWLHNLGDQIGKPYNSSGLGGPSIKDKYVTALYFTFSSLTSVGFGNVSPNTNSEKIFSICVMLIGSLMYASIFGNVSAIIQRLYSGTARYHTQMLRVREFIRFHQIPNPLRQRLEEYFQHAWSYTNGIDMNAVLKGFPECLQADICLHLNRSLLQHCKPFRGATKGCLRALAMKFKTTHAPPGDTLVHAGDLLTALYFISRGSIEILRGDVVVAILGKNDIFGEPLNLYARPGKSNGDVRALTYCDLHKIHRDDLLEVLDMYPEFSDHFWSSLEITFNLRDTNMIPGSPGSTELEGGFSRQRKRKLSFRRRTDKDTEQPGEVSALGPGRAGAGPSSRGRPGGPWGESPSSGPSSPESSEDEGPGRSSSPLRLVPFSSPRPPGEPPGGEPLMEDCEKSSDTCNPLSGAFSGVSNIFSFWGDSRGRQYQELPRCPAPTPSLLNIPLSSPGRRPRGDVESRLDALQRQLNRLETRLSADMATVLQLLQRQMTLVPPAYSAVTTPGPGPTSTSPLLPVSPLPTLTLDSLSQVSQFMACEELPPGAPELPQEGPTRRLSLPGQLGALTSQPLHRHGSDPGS
# Sequence of DNA dC->dU-editing enzyme APOBEC-3G (Homo sapiens) (Q9HC16 whole entry, looked up): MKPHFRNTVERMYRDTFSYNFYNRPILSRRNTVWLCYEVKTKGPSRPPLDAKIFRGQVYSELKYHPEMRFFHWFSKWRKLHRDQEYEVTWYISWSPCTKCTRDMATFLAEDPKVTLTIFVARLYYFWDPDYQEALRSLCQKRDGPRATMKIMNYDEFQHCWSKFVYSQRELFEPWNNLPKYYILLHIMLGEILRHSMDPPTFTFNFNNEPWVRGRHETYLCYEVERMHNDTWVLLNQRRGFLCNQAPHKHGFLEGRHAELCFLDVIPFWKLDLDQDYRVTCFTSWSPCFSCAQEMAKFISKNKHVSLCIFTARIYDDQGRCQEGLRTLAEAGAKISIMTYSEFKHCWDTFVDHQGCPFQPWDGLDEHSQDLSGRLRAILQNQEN
# Sequence of M-phase phosphoprotein 8 (Homo sapiens) (Q99549 whole entry, looked up): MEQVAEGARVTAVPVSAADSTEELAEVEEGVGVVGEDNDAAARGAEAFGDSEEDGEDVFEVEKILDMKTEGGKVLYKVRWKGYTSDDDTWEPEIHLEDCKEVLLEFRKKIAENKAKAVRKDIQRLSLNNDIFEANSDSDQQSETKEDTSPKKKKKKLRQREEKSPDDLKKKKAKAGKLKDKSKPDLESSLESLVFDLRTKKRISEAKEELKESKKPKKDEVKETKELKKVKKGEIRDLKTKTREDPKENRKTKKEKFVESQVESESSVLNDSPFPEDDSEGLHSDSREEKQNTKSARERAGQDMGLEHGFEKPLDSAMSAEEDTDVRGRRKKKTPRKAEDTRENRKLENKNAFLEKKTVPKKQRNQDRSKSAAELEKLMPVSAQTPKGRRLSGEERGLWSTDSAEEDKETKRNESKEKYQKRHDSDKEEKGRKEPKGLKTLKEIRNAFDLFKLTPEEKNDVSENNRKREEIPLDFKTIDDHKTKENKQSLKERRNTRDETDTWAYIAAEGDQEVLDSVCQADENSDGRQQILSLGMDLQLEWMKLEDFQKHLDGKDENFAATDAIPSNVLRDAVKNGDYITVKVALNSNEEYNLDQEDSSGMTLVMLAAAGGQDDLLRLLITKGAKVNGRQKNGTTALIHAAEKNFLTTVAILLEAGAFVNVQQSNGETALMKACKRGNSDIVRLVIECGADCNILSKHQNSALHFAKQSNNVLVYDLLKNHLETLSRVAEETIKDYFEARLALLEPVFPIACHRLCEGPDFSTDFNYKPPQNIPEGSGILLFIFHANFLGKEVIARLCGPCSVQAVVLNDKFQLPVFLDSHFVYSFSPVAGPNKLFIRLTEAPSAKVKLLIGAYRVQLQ
# Sequence of ATP-dependent DNA helicase Q1 (Homo sapiens) (P46063 whole entry, looked up): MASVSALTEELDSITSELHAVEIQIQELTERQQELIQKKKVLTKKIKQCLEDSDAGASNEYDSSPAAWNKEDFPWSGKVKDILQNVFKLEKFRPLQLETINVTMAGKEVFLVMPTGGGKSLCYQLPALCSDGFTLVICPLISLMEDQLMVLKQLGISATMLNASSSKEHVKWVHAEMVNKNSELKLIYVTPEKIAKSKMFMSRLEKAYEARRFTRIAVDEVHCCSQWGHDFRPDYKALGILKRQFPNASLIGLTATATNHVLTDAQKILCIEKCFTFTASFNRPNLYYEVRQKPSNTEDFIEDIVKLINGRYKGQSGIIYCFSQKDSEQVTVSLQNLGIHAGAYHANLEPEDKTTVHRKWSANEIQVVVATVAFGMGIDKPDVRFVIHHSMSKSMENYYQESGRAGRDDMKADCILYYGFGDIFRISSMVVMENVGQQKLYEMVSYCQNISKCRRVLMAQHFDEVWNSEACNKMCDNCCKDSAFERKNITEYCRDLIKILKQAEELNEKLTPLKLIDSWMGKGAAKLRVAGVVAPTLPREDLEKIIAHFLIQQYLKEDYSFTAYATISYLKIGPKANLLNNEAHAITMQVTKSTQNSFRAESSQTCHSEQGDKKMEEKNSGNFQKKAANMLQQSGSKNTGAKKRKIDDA
# Sequence of Thyrotropin receptor (Homo sapiens) (P16473 whole entry, looked up): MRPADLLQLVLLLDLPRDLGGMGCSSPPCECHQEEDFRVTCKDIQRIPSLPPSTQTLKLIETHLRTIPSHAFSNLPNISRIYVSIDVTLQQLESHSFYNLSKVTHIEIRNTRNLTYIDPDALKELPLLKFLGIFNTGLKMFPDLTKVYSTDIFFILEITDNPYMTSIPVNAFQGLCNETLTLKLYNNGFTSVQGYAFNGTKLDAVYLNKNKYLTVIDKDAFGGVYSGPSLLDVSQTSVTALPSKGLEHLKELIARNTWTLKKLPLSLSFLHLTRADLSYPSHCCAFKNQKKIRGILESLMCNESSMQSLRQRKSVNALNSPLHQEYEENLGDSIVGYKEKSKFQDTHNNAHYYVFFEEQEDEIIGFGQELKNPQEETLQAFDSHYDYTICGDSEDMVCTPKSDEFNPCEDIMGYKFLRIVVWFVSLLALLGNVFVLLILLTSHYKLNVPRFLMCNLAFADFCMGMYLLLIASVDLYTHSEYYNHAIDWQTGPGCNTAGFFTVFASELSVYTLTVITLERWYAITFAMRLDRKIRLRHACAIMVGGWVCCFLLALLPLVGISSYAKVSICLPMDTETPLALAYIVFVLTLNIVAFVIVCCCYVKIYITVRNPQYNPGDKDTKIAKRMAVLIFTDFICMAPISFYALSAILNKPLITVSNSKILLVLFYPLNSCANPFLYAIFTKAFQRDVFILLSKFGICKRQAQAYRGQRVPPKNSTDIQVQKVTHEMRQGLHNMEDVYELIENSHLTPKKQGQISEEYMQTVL
# Sequence of Thyrotropin-releasing hormone receptor (Homo sapiens) (P34981 whole entry, looked up): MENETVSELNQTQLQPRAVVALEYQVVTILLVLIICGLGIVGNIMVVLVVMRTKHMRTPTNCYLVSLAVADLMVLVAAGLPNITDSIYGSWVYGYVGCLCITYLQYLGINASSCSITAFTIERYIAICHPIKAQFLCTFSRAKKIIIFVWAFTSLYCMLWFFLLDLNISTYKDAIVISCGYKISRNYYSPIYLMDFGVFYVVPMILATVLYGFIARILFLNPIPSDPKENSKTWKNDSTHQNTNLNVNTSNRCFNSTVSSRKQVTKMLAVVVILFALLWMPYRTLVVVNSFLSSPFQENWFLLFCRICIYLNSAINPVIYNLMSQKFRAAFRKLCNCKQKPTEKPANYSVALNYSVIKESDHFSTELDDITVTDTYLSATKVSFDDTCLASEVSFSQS
# Sequence of Transient receptor potential cation channel subfamily V member 1 (Homo sapiens) (Q8NER1 whole entry, looked up): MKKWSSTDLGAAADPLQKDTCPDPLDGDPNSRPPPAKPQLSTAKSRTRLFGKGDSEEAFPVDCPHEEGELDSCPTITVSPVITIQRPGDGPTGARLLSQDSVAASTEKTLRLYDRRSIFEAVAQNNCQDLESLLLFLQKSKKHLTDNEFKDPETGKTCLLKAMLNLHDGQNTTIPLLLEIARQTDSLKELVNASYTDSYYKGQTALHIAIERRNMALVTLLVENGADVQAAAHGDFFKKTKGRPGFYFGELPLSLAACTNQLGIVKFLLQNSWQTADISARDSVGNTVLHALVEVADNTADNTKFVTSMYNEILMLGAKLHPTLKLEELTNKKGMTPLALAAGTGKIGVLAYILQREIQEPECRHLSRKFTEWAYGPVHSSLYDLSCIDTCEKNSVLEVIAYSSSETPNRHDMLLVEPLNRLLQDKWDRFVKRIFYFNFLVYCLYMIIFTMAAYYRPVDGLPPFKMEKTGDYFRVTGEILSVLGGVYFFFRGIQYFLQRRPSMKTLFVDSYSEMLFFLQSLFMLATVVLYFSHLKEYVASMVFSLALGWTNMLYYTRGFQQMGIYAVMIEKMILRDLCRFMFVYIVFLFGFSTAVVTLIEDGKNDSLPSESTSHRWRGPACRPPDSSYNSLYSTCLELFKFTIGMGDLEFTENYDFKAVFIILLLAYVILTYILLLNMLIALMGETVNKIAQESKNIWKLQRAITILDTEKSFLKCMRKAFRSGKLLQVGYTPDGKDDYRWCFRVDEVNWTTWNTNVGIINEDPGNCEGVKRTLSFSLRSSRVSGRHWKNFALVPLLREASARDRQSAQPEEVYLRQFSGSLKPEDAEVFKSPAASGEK
smiles,measurement,setting,value
COc1cc2c(cc1C(F)(F)F)N(C(=O)Nc1cc(F)cc(-c3cccnc3)c1)CC2,Potency,[1],6310 nM (active)
same,Potency,[2],2240 nM (active)
same,Potency,[3],1260 nM (active)
same,outcome,[4],inactive
same,Potency,[5],inactive
same,Potency,[6],1850 nM (active)
same,Potency,[7],2940 nM (active)
same,Potency,[8],inactive
same,outcome,[9],inactive
same,outcome,[10],inactive
same,activation,[11],5.25% (inactive)
same,outcome,[12],inactive
same,Potency,[13],inactive
same,Potency,[14],inactive
same,remaining parasite growth % (stronger effect = lower value),[15],-1.39%
same,"activity, percent of control",[16],5.68%
same,"remaining proliferation (% of control), lower = more inhibition",[17],-0.36%
same,"parasite growth, % of DMSO control",[18],6.27%
same,"parasite growth remaining, % of DMSO control (lower = more inhibition)",[19],15.3%
same,"parasite growth, % of control (lower = inhibition)",[20],34.1%
same,"growth, % of control",[21],3.34%
same,Potency,[22],inactive
same,Potency,[23],inactive
